# Laboratory results from PubChem BioAssay (Tox21).
# Results filed as inconclusive are left out. Entries that show only a call come without a potency. Activity calls are given as the source filed them. Calls follow the shape of the dose curve; as a rule, active = well fitted cell-killing curve with a large enough effect in the repeat runs; inconclusive = weak or mixed curves, or effect the other way; inactive = flat fitted curve, though single readings scatter.
# Test: cAMP Responsive Elements (CRE) small molecule antagonists, cell-based qHTS assay: qHTS cell viability counter screen (AID 2060913); also: nearly all actives have a fitted effect of over 40% in size
# Settings: CRE-bla HEK293T viability, CellTiter-Glo luminescence, 5 h; series mostly up to 92.4 µM
# From the text: U.S. Tox21 Program National Center for Advancing Translational Sciences [NCATS] Division of Preclinical Innovation [DPI] U.S. Environmental Protection Agency [EPA] National Institutes of Environmental Health Sciences [NIEHS] National Toxicology Program [NTP] U.S. Food and Drug Administration [FDA] Tox21 Assay Overview: CREB (cyclic-AMP Responsive Element Binding Protein) is a cellular transcription factor. It binds to certain DNA sequences called cAMP Responsive Elements (CRE) and regulates the transcription of the genes. […] This cell line can be used to find agonists/antagonists of the cyclic AMP signaling pathway. The activation of the report gene under culture conditions can be detected by fluorescence intensity. This cell line has been used to screen the Tox21 10K compound library to identify agonists that induce oxidative stress. The cytotoxicity of the Tox21 compound library against the CRE-bla cell line was tested in parallel by measuring the cell viability using CellTiter-Glo assay (Promega, Madison, WI) in the same wells.
# Tox21 Assay Protocol Summary: CRE-bla Hek 293T cells were suspended in assay medium (DMEM containing 10% dialyzed FBS, 0.1 mM NEAA, 1 mM sodium pyruvate and 25 mM HEPES) and dispensed at 2,000 cells/4 uL /well into 1536-well black wall/clear bottom plates using a Multidrop Combi (ThermoFisher Scientific, Waltham, MA) dispenser. After the assay plates were incubated at 37 C/5% CO2 for 18 hrs, 23 nL of compounds dissolved in DMSO, positive controls or DMSO only was transferred to the assay plate by a pintool workstation (Kalypsys, San Diego, CA), followed by addition of 1 uL of 1.25uM NKH477 (0.25 uM as final concentration) in assay medium using a Flying Reagent Dispenser (Aurora Discovery, San Diego, CA). The plates were incubated at 37 C and 5% CO2 for 3 hrs. Then 1 uL of LiveBLAzer B/G FRET substrate (Invitrogen, Carlsbad, CA) was added to each well using Bioraptr Flying Reagent Dispenser (FRD, Aurora Discovery, San Diego, CA). The plates were incubated at room temperature for 2 h, then fluorescence intensities were measured using an Envision plate reader (PerkinElmer, Shelton, CT) at Excitation 405nm, Emission 460nm and 530nm. The % activity was determined from the ratio of 460nm/530nm. For cell viability readout that measures cytotoxicity, 4 uL /well of CellTiter-Glo reagent was added into the assay plates using Bioraptr FRD. After 30 min incubation at room temperature, the luminescence intensity in the assay plates was measured using a ViewLux (PerkinElmer, Shelton, CT) plate reader.
# Potency is read from the fitted curve at half-maximal effect.
Compound,Potency,"viability change, negative = cytotoxic"
CCCCCCOCCOCCO,inactive,–
CC(C)NCC(O)c1ccc(O)c(O)c1 (stereo not given),inactive,–
COC(C)(C)CC(C)=O,inactive,–
COC(=O)c1cc(Cl)cc(Cl)c1,inactive,–
Nc1ccc2ccccc2c1S(=O)(=O)O,inactive,–
O=C(O)C(Cc1cc(I)c(O)c(I)c1)c1ccccc1 (stereo not given),inactive,–
CC(C)Cn1cnc2c1c(=O)n(C)c(=O)n2C,inactive,–
CC1=CC(O)CC(C)(C)C1 (stereo not given),inactive,–
CC(C)(C)NCC(O)c1cc(O)cc(O)c1 (stereo not given),inactive,–
Nc1cc(S(=O)(=O)O)ccc1S(=O)(=O)O,inactive,–
CCN(CC)C(C)CN1c2ccccc2Sc2ccccc21 (stereo not given),inactive,–
c1ccc2c(c1)Cc1ccccc1-2,inactive,–
Cc1c(C(=O)O)cccc1[N+](=O)[O-],inactive,–
O=C(Cl)c1cc(C(=O)Cl)cc(C(=O)Cl)c1,inactive,–
O=C(O)CN(CCOCCOCCN(CC(=O)O)CC(=O)O)CC(=O)O,–,-0.164% [at 0.349 µM] (inactive)
CC(=O)Nc1ccc(S(=O)(=O)Nc2ccc([N+](=O)[O-])cc2)cc1,inactive,–
N#CCCOCCOCCC#N,inactive,–
CCCCCCc1ccc(N)cc1,inactive,–
Clc1cc(Cl)c2c(c1)N=C1CCCCCN1C2,inactive,–
c1ccc(CNc2ncnc3nc[nH]c23)cc1,inactive,–

Compound,Potency,"viability change, negative = cytotoxic"
[Cl][Eu]([Cl])[Cl],inactive,–
Clc1cccc(-c2cc(Cl)cc(Cl)c2)c1,inactive,–
CCCc1ccc(N)cc1,inactive,–
O=Cc1ccc([N+](=O)[O-])cc1,inactive,–
Cc1ncc(CSSCc2cnc(C)c(O)c2CO)c(CO)c1O,inactive,–
CCO[Si](CC)(OCC)OCC,inactive,–
O=C(Nc1ccc(Cl)cc1)Nc1ccc(Cl)c(Cl)c1,inactive,–
Cc1cn([C@H]2C[C@H](F)[C@@H](CO)O2)c(=O)[nH]c1=O,inactive,–
CC(=O)c1ccc2ccc3ccccc3c2c1,inactive,–
CCCCCCOC(=O)CCCCC(=O)OCCCCCC,inactive,–
c1ccc(CCCc2ccccn2)cc1,inactive,–
CN(C[C@@H](CC[N+]12CCC(C3CCCCC3)(CC1)CC2)c1ccc(Cl)c(Cl)c1)C(=O)c1cc(C(F)(F)F)cc(C(F)(F)F)c1,54.5 µM (active),–
COC(Cc1ccccc1)OC,inactive,–
CSc1ccc(C=O)cc1,inactive,–
CC(O)CC(C)(C)O (stereo not given),inactive,–
O=C(O)Cn1c(=O)n(Cc2ccc(Br)cc2F)c(=O)c2ccc(Cl)cc21,inactive,–
CCOC(=O)CC(=O)c1cc(F)c(Cl)nc1Cl,inactive,–
N#CSCC(=O)O,inactive,–
COC(=O)c1ccccc1C(=O)O,inactive,–
O=C(CS)OCCOC(=O)CS,inactive,–
